From PubChem BioAssay (EPA / NIEHS) come the findings set out here.

Read-out in test [1]: Fatty acid synthase (Homo sapiens) (UniProt P49327)
The test can be described thus: LTEA_HepaRG_FASN: Life Technologies and Expression Analysis (LTEA) Assay for Fatty Acid Synthase (FASN) using HepaRG (AID 2283448). The following applies: mRNA level, 48 h; actives raise or lower the signal. Summed up:
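In human HepaRG cultures, 48 h chemical exposure (up to 100 uM, 0.5% DMSO) preceded TaqMan qRT-PCR of FASN.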

Read-out in test [2]: Cyclin Dependent Kinase Inhibitor 1A (CDKN1A), CDKN1A (gene 1026)
The test can be described thus: LTEA_HepaRG_CDKN1A: Life Technologies and Expression Analysis (LTEA) Assay for Cyclin Dependent Kinase Inhibitor 1A (CDKN1A) using HepaRG (AID 2283450). As to conditions: mRNA level, 48 h; actives raise or lower the signal. Summed up:
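Cryopreserved HepaRG cells were plated and cultured 48 h, then switched to serum-free induction medium. Chemicals (eight half-log concentrations, top 100 uM, 0.5% DMSO) were applied for 48 h. Lysates underwent qRT-PCR for CDKN1A with housekeeping normalization.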

Read-out in test [3]: Cyclin D1 (CCND1), CCND1 (gene 595)
Put plainly: LTEA_HepaRG_CCND1: Life Technologies and Expression Analysis (LTEA) Assay for Cyclin D1 (CCND1) using HepaRG (AID 2283451).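 As to AC50: TaqMan qRT-PCR transcript level normalised to ACTB GAPDH and POLR2A housekeeping genes.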 The following applies: mRNA level, 48 h; actives raise or lower the signal. Summed up:
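Human liver HepaRG line; 48 h dosing, 8 conc. ≤100 uM, 0.5% DMSO; TaqMan qRT-PCR mRNA, 3 housekeeping genes; bidirectional curve fit vs DMSO.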

Read-out in test [4]: catalase (CAT), CAT (gene 847)
The test can be described thus: LTEA_HepaRG_CAT: Life Technologies and Expression Analysis (LTEA) Assay for catalase (CAT) using HepaRG (AID 2283452). The following applies: mRNA level, 48 h; actives raise or lower the signal. The method in brief: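 Expression of CAT was quantified by TaqMan qRT-PCR with ACTB/GAPDH/POLR2A normalization after 48 h chemical exposure of HepaRG. Eight-point half-log series, top 100 uM, in 0.5% DMSO; gain or loss fitted against vehicle.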

Read-out in test [5]: flavin-containing dimethylaniline monooxygenases 3 (FMO3), FMO3 (gene 2328)
The test can be described thus: LTEA_HepaRG_FMO3: Life Technologies and Expression Analysis (LTEA) Assay for flavin-containing dimethylaniline monooxygenases 3 (FMO3) using HepaRG (AID 2283453). As to conditions: mRNA level, 48 h; actives raise or lower the signal. Summed up:
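Eight-point concentration-response in serum-free HepaRG cultures (top 100 uM, 0.5% DMSO, 48 h). Read-out: FMO3 mRNA level normalized to three endogenous control genes, fitted bidirectionally versus vehicle.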

Read-out in test [6]: Cytochrome P450 (CYP1A1), CYP1A1 (gene 1543)
The test can be described thus: LTEA_HepaRG_CYP1A1: Life Technologies and Expression Analysis (LTEA) Assay for Cytochrome P450 (CYP1A1) using HepaRG (AID 2283454). The following applies: mRNA level, 48 h; actives raise or lower the signal. Summed up: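 Induction of CYP1A1 mRNA in a human hepatic cell line was measured 48 h after dosing, with 1 mM phenobarbital as induction positive control and 0.5% DMSO vehicle as baseline for bidirectional curve fitting.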

Read-out in test [7]: CFLAR gene, CFLAR (gene 8837)
The test can be described thus: LTEA_HepaRG_CFLAR: Life Technologies and Expression Analysis (LTEA) Assay for CFLAR gene using HepaRG (AID 2283455). The following applies: mRNA level, 48 h; actives raise or lower the signal. Summed up:
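Transcript level by qRT-PCR (normalized to ACTB, GAPDH and POLR2A) after 48 h chemical exposure of HepaRG cells, top concentration 100 uM with half-log steps, 0.5% DMSO vehicle, duplicates; fitted bidirectionally against DMSO baseline.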

Read-out in test [8]: Forkhead box O1 (FOXO1), FOXO1 (gene 2308)
Put plainly: LTEA_HepaRG_FOXO1: Life Technologies and Expression Analysis (LTEA) Assay for Forkhead box O1 (FOXO1) using HepaRG (AID 2283456). As to conditions: mRNA level, 48 h; actives raise or lower the signal. The method in brief: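 FOXO1 transcript quantified by qRT-PCR after 48 h chemical exposure (top 100 uM, half-log steps, 0.5% DMSO) of HepaRG cells, housekeeping-normalized (ACTB/GAPDH/POLR2A). Changes fitted in both directions relative to vehicle.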

Test [9] can be described thus: CEETOX_H295R_TESTO: CeeTox H295R High-throughput Steroidogenesis Assay for Testosterone (TESTO) (AID 2283457).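 Also: cells exposed to chemicals for 48 h before medium collection.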 The following applies: actives raise or lower the signal. The method in brief: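 Testosterone synthesis is assessed in human adrenocortical H295R cells after 48 h of chemical exposure, using HPLC-MS/MS of extracted medium. Activity is fitted in both directions against DMSO control.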

Read-out in test [10]: growth arrest and DNA damage 45 (GADD45A), GADD45A (gene 1647)
The test can be described thus: LTEA_HepaRG_GADD45A: Life Technologies and Expression Analysis (LTEA) Assay for growth arrest and DNA damage 45 (GADD45A) using HepaRG (AID 2283458). As to conditions: mRNA level, 48 h; actives raise or lower the signal. Summed up: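 Eight-point concentration-response in HepaRG cells: 48 h chemical exposure, 0.5% DMSO vehicle, top dose 100 uM. Normalized qRT-PCR mRNA readout with bidirectional fitting relative to DMSO.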

Read-out in test [11]: Forkhead box O3 (FOXO3), FOXO3 (gene 2309)
The test can be described thus: LTEA_HepaRG_FOXO3: Life Technologies and Expression Analysis (LTEA) Assay for Forkhead box O3 (FOXO3) using HepaRG (AID 2283459). The following applies: mRNA level, 48 h; actives raise or lower the signal. The method in brief:
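FOXO3 transcript measured by qRT-PCR (normalized to ACTB, GAPDH, POLR2A) after 48 h exposure of HepaRG cells in serum-free induction medium. Duplicates, eight half-log concentrations up to 100 uM, 0.5% DMSO; gain or loss fitted against DMSO.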

Read-out in test [12]: ABC Transporter (ABCB1), ABCB1 (gene 5243)
The test can be described thus: LTEA_HepaRG_ABCB1: Life Technologies and Expression Analysis (LTEA) Assay for ABC Transporter (ABCB1) using HepaRG (AID 2283460). As to conditions: mRNA level, 48 h; actives raise or lower the signal. The method in brief:
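ABCB1 transcript level measured by TaqMan qRT-PCR against three housekeeping genes after 48 h chemical exposure of differentiated HepaRG cells. Top concentration 100 uM, half-log steps, eight points, 0.5% DMSO vehicle; bidirectional fit relative to DMSO.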

Read-out in test [13]: growth arrest and DNA damage 45 (GADD45B), GADD45B (gene 4616)
Put plainly: LTEA_HepaRG_GADD45B: Life Technologies and Expression Analysis (LTEA) Assay for growth arrest and DNA damage 45 (GADD45B) using HepaRG (AID 2283461). The following applies: mRNA level, 48 h; actives raise or lower the signal. The method in brief:
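Values are bidirectional concentration-response fits against 0.5% DMSO controls. Underlying data: qRT-PCR mRNA levels in human HepaRG liver cells treated 48 h in serum-free induction medium, eight concentrations topping at 100 uM.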

Read-out in test [14]: ABC Transporter (ABCC3), ABCC3 (gene 8714)
Put plainly: LTEA_HepaRG_ABCC3: Life Technologies and Expression Analysis (LTEA) Assay for ABC Transporter (ABCC3) using HepaRG (AID 2283462). The following applies: mRNA level, 48 h; actives raise or lower the signal. Summed up: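 Differentiated HepaRG liver cells receive test chemicals at eight concentrations (max 100 uM) for 48 h. Expression of ABCC3 is quantified by qRT-PCR against ACTB, GAPDH and POLR2A, and activity is fitted in both directions against the DMSO control.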

Read-out in test [15]: ABC Transporter (ABCB11), ABCB11 (gene 8647)
Put plainly: LTEA_HepaRG_ABCB11: Life Technologies and Expression Analysis (LTEA) Assay for ABC Transporter (ABCB11) using HepaRG (AID 2283463). The following applies: mRNA level, 48 h; actives raise or lower the signal. Summed up: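 ABCB11 transcript levels quantified by TaqMan qRT-PCR against three housekeeping genes after 48 h chemical exposure of HepaRG cultures. Concentrations up to 100 uM in half-log steps, 0.5% DMSO vehicle; both induction and suppression scored.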

Read-out in test [16]: ABC Transporter (ABCC2), ABCC2 (gene 1244)
The test can be described thus: LTEA_HepaRG_ABCC2: Life Technologies and Expression Analysis (LTEA) Assay for ABC Transporter (ABCC2) using HepaRG (AID 2283464). The following applies: mRNA level, 48 h; actives raise or lower the signal. The method in brief:
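Gene expression of ABCC2 was determined by qRT-PCR in HepaRG cells exposed 48 h to chemicals (highest 100 uM, half-log dilutions). Activity was fitted in both directions relative to 0.5% DMSO vehicle.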

Read-out in test [17]: Broad substrate specificity ATP-binding cassette transporter ABCG2 (Homo sapiens) (UniProt Q9UNQ0)
The test can be described thus: LTEA_HepaRG_ABCG2: Life Technologies and Expression Analysis (LTEA) Assay for ABC Transporter (ABCG2) using HepaRG (AID 2283465). As to conditions: mRNA level, 48 h; actives raise or lower the signal. Summed up: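 ABCG2 transcript was quantified by TaqMan qRT-PCR against three housekeeping genes in HepaRG cells. Cells were treated in duplicate for 48 h across an 8-point half-log series up to 100 uM, with 0.5% DMSO vehicle. Gain or loss versus DMSO was fit.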

Read-out in test [18]: ATP-citrate lyase (ACLY), ACLY (gene 47)
Put plainly: LTEA_HepaRG_ACLY: Life Technologies and Expression Analysis (LTEA) Assay for ATP-citrate lyase (ACLY) using HepaRG (AID 2283466). The following applies: mRNA level, 48 h; actives raise or lower the signal. Summed up:
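ACLY mRNA quantified by qRT-PCR on Fluidigm arrays against three housekeeping genes, after 48 h chemical treatment of HepaRG cells (top concentration 100 uM, half-log steps, 0.5% DMSO vehicle). Up- or down-regulation fitted relative to DMSO.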

Read-out in test [19]: Peroxisomal acyl-coenzyme A oxidase 1 (ACOX1) gene, ACOX1 (gene 51)
The test can be described thus: LTEA_HepaRG_ACOX1: Life Technologies and Expression Analysis (LTEA) Assay for Peroxisomal acyl-coenzyme A oxidase 1 (ACOX1) gene using HepaRG (AID 2283467). The following applies: mRNA level, 48 h; actives raise or lower the signal. Summed up:
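ACOX1 transcript levels were quantified by TaqMan qRT-PCR against three housekeeping genes after 48 h chemical exposure of differentiated human HepaRG cells. Exposure used eight half-log steps topping at 100 uM, 0.5% DMSO vehicle, in duplicate. Bidirectional curve fits were made relative to DMSO.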

Read-out in test [20]: Cyclin D2 (CCND2), CCND2 (gene 894)
The test can be described thus: LTEA_HepaRG_CCND2: Life Technologies and Expression Analysis (LTEA) Assay for Cyclin D2 (CCND2) using HepaRG (AID 2283449). The following applies: mRNA level, 48 h; actives raise or lower the signal. The method in brief:
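CCND2 transcript levels, quantified by qRT-PCR and normalised to three housekeeping genes, were fitted bidirectionally against 0.5% DMSO. HepaRG cultures were dosed 48 h in duplicate with an 8-point half-log series up to 100 uM.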

Active and inactive are the calls of the source. The calls were made as follows: active = hit-call score of the fitted dose curve at least 0.9, where 1 is the maximum; inactive = score below 0.9.

Chain of Fatty acid synthase (Homo sapiens) (P49327 whole entry, looked up): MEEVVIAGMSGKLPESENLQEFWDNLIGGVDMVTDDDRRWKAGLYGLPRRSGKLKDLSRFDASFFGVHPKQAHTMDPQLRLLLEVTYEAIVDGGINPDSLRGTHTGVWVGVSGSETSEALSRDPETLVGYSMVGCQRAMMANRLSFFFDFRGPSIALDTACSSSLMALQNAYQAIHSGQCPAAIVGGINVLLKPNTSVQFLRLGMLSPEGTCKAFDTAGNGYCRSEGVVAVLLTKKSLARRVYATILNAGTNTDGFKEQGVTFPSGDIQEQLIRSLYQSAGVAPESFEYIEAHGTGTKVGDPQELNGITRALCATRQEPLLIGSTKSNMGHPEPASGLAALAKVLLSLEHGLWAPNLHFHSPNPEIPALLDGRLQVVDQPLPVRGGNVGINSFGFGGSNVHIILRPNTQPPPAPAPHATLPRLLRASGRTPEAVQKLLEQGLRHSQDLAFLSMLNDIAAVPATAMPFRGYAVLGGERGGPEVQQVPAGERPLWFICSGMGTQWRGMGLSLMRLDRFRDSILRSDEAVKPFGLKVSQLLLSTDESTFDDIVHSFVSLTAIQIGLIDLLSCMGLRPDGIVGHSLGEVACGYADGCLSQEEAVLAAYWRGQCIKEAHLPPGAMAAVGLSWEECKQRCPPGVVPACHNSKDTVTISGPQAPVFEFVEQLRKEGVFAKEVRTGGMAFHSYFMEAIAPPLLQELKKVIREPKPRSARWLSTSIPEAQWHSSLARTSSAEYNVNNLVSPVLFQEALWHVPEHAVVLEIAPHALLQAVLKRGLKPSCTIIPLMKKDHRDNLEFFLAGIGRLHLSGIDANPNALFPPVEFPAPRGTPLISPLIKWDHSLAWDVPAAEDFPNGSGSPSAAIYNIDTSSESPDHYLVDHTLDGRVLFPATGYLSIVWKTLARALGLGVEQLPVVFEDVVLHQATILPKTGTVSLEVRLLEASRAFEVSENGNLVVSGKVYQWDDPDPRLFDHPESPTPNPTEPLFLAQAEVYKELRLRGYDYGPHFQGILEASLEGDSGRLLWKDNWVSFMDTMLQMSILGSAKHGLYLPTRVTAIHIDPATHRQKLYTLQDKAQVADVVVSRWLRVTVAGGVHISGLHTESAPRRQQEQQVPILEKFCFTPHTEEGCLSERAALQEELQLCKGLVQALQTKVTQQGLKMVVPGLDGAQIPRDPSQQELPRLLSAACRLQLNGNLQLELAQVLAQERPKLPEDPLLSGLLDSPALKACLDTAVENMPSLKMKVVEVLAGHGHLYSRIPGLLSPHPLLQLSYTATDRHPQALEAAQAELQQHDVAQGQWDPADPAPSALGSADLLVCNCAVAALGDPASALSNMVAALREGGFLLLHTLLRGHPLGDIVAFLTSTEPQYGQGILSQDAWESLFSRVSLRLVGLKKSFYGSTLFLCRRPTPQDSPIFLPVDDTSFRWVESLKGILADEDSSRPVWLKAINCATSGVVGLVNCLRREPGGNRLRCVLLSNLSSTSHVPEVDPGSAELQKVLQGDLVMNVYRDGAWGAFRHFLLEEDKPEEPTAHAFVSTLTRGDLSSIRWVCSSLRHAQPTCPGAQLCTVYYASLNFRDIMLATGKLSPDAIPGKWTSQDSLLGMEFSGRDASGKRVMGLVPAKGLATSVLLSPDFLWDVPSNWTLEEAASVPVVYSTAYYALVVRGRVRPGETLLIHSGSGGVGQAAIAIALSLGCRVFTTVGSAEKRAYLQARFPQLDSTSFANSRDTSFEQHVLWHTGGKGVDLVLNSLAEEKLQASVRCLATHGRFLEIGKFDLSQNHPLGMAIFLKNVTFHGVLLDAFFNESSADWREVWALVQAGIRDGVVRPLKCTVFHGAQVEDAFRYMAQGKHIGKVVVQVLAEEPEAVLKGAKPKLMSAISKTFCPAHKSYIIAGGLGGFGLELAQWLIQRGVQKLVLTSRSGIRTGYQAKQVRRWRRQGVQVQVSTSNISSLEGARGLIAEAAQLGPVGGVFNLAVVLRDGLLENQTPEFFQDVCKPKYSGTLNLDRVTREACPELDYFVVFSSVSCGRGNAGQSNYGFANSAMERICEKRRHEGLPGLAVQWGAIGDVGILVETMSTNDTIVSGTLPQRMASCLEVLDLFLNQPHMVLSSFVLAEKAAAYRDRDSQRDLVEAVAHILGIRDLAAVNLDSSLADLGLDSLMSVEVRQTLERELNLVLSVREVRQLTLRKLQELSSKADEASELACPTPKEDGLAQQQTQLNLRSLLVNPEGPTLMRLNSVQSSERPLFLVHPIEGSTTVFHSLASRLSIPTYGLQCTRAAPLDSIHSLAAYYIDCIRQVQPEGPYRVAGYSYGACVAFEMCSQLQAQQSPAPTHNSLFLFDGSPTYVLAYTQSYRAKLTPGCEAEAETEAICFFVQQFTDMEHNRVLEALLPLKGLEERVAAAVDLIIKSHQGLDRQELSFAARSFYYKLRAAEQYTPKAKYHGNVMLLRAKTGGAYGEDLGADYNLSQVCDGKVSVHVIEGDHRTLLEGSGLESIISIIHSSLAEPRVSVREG
Chain of Broad substrate specificity ATP-binding cassette transporter ABCG2 (Homo sapiens) (Q9UNQ0 whole entry, looked up): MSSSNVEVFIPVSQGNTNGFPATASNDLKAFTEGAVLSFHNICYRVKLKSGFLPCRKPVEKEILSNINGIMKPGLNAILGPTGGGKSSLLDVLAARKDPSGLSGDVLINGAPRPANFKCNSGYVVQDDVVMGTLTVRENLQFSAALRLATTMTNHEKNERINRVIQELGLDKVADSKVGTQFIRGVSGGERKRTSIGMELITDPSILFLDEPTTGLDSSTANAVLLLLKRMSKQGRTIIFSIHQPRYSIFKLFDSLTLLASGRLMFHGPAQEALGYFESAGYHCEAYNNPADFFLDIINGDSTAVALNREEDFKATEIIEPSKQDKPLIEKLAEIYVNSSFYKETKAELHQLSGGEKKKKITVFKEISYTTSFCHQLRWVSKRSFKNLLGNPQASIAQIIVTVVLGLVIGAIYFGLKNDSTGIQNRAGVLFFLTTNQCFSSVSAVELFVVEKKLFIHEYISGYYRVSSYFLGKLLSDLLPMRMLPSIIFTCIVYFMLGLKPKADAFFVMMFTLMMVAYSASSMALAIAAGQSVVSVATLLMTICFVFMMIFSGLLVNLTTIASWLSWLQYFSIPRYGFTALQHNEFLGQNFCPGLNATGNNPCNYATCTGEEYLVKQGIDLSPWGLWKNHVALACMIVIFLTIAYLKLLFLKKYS

With `CCC(=O)Nc1ccc(Cl)c(Cl)c1`, the AC50 in test [1] was 30.8 µM (active); in test [3] it was 50 µM (active); in test [6] it was 32.1 µM (active); in test [9], 2.93 µM (active); in test [16] it was 50 µM (active). In addition, the compound was classed as inactive in [2], in test [4], in test [5], in test [7], in test [8] and in test [10]. In addition, the call in [11], in test [12], in test [13], in test [14], in [15] and in [17] was inactive. Also, the compound was called inactive in test [18] and in test [19].

On to `O=C(O)c1cc(Oc2ccc(C(F)(F)F)cc2Cl)ccc1[N+](=O)[O-]`, for which the outcome in test [1], in test [20], in [2], in test [3], in test [4] and in test [5] was inactive. Besides, the compound was classed as inactive in [7], in test [8], in test [11], in test [14], in [15] and in [18]. For the same compound, the concentration at half-maximal activity (AC50) is 50 µM (active) in test [6]; 50 µM (active) in [12]; 50 µM (active) in [16]; 2.98 µM (active) in test [17]; 28.4 µM (active) in test [19].

Regarding `CNc1cnn(-c2cccc(C(F)(F)F)c2)c(=O)c1Cl`, the AC50 in [1] was 18 µM (active); in test [5], 38.8 µM (active); in [6] it was 3.99 µM (active); in test [11], 31.1 µM (active); in test [12], 74.9 µM (active); in test [13], 50 µM (active). For the same compound, the values for the half-maximal activity concentration (AC50) in test [15] and in test [17] were 20.1 µM (active) and 17.4 µM (active), respectively. Moreover, the call in [20], in [2], in test [3], in [4], in test [7] and in [8] was inactive. In addition, the call in test [10], in [14], in test [16], in test [18] and in [19] was inactive.

As for `Cc1cc(C2CC2)nc(Nc2ccccc2)n1`, the values for the AC50 in [1], in [6] and in test [15] were 50 µM (active), 0.52 µM (active) and 74.6 µM (active), respectively. Moreover, the outcome in test [20], in [2], in test [3], in test [4], in [5] and in test [7] was inactive. The call in test [8], in test [10], in [11], in test [12], in test [13] and in [14] was inactive. In addition, the compound was classed as inactive in [16], in test [17], in test [18] and in [19].
